# Assay results taken from PubChem BioAssay (NCATS).
# Values joined by “and” are separate entries in the source; they are usually repeats but may differ in a detail not shown here. Identical values can stand only once. Results filed as inconclusive are left out. Entries that show only a call come without a potency. Active and inactive are the calls of the source. Unless noted, calls come from the whole dose curve.
# Assays:
# [1] = molecular target: Peroxisome proliferator-activated receptor delta (Homo sapiens) (UniProt Q03181); assay: qHTS assay for small molecule agonists of peroxisome proliferator-activated receptor delta signaling (AID 588534)
# Sequence of Peroxisome proliferator-activated receptor delta (Homo sapiens) (Q03181 whole entry, looked up): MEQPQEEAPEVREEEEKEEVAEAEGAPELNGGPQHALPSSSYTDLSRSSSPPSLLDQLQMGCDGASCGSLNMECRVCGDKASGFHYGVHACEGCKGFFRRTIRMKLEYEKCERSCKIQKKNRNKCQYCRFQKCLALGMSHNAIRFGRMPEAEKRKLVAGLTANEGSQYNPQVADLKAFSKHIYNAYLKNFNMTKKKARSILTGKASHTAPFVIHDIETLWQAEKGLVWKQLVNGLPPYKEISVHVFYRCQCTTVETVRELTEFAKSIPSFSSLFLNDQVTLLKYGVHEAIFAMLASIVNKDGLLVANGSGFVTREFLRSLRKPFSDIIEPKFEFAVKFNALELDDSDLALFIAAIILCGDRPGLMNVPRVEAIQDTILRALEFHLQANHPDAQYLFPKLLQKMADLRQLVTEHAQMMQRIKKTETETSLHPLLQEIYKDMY
# Outline: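 Fluorescence from CCF4 substrate cleavage by beta-lactamase reporter, read 2 hrs at RT, measured agonist activity. Compounds were tested with 18 hrs exposure at 37 C. Concentration-response data fitted to Hill equation.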
# [2] = qHTS assay for small molecule antagonists of peroxisome proliferator-activated receptor delta signaling (AID 588535; active = well fitted inhibition curve with a large enough effect in the signal ratio, with a control signal flat, not every such curve was filed as active; the % refers to the signal ratio;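 for max response: cells co-treated with a PPAR-delta agonist as stimulator during compound exposure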); details: HEK293T PPARd-UAS-bla, beta-lactamase FRET ratio, 18 h; 460 nm channel
# Outline: (§1)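 Reporter: UAS-bla under PPAR-delta response element, HEK293T host. Medium: 2% charcoal/dextran FBS. Dosing: titration, 18 hrs, 37 C. Detection: CCF4, 2 hrs RT, 405 ex/460 and 530 em.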
# [3] = molecular target: Peroxisome proliferator-activated receptor delta (Homo sapiens) (UniProt Q03181); assay: as above
# Outline: as §1
# [4] = molecular target: Peroxisome proliferator-activated receptor gamma (Homo sapiens) (UniProt P37231); assay: qHTS assay for small molecule antagonists of peroxisome proliferator-activated receptor gamma signaling (AID 588537; active = well fitted inhibition curve with a large enough effect in the signal ratio, with a control signal flat, not every such curve was filed as active; the % refers to the signal ratio;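 note: reporter cells co-stimulated with 50 nM rosiglitazone agonist during compound treatment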)
# Sequence of Peroxisome proliferator-activated receptor gamma (Homo sapiens) (P37231 whole entry, looked up): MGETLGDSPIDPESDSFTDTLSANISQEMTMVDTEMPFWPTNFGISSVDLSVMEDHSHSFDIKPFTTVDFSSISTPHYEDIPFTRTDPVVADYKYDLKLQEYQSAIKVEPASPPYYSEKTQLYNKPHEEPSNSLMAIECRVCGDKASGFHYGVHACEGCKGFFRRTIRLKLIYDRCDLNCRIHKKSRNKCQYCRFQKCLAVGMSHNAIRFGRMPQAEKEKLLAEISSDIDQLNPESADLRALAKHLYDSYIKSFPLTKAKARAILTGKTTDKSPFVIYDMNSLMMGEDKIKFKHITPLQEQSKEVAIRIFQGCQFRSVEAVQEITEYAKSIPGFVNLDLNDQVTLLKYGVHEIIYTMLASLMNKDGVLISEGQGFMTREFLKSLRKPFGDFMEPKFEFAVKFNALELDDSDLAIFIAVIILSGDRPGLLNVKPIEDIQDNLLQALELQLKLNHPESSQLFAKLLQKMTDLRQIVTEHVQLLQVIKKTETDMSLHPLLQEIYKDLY
# Outline: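 We seeded GeneBLAzer HEK293 reporter cells at 3000 per well, allowed 6-6.5 h attachment at 37 C, then co-treated with test compound titrations and 50 nM rosiglitazone overnight (16 h). Inhibition was quantified from 460/530 nm emission ratios.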
# [5] = molecular target: Vitamin D3 receptor (Homo sapiens) (UniProt P11473); assay: qHTS assay for small molecule antagonists of vitamin D receptor signaling (AID 588541);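 note: receptor activated by calcitriol during compound treatment; series mostly up to about 77 µM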
# Sequence of Vitamin D3 receptor (Homo sapiens) (P11473 whole entry, looked up): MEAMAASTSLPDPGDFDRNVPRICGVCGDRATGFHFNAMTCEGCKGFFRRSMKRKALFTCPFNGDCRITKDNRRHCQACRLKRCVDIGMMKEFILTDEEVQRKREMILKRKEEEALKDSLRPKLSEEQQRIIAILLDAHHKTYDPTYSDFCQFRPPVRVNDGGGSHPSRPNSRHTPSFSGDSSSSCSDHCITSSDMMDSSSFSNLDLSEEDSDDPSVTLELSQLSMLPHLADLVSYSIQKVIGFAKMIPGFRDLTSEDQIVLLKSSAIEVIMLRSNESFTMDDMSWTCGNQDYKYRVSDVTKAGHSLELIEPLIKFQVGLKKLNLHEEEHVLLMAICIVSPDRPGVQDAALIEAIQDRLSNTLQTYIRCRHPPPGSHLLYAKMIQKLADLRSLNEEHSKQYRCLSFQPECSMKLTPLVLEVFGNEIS
# Outline: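 VDR-UAS-bla HEK293T cells (2000/well, 2% charcoal-stripped FBS) were treated with titrated compounds plus 1-alpha,25-dihydroxyvitamin D3 (50 nM or 3 nM final) for 16 h at 37 C. CCF4 beta-lactamase fluorescence was read; Hill fits gave IC50.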
# [6] = molecular target: Vitamin D3 receptor (Homo sapiens) (UniProt P11473); assay: qHTS assay for small molecule agonists of vitamin D receptor signaling (AID 588543)
# Outline: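 VDR-UAS-bla HEK293T cells, 2000/well, 2% charcoal-stripped FBS; compound titration 16 h at 37 C; CCF4 beta-lactamase ratio read. Normalized to 50 nM 1-alpha,25-dihydroxyvitamin D3 (100%) and DMSO; Hill fit gives EC50, efficacy.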
# [7] = molecular target: Retinoic acid receptor RXR-alpha (Homo sapiens) (UniProt P19793); assay: qHTS assay for small molecule agonists of retinoid X receptor alpha signaling (AID 588544)
# Sequence of Retinoic acid receptor RXR-alpha (Homo sapiens) (P19793 whole entry, looked up): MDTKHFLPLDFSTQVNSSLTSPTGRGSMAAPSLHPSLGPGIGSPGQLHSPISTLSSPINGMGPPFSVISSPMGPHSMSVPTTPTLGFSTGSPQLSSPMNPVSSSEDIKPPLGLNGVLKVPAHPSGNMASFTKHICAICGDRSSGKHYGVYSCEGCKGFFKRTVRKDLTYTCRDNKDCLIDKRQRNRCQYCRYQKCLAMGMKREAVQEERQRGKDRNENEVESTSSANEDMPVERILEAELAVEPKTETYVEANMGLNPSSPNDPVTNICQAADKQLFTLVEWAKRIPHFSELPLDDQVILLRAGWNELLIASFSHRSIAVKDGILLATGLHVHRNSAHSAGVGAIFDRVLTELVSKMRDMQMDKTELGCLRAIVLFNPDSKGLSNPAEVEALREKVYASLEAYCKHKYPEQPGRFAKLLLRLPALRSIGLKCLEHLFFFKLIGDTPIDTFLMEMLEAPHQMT
# [8] = molecular target: Thyroid hormone receptor beta (Homo sapiens) (UniProt P10828); assay: qHTS assay for small molecule agonists of thyroid hormone receptor beta signaling (AID 588545)
# Sequence of Thyroid hormone receptor beta (Homo sapiens) (P10828 whole entry, looked up): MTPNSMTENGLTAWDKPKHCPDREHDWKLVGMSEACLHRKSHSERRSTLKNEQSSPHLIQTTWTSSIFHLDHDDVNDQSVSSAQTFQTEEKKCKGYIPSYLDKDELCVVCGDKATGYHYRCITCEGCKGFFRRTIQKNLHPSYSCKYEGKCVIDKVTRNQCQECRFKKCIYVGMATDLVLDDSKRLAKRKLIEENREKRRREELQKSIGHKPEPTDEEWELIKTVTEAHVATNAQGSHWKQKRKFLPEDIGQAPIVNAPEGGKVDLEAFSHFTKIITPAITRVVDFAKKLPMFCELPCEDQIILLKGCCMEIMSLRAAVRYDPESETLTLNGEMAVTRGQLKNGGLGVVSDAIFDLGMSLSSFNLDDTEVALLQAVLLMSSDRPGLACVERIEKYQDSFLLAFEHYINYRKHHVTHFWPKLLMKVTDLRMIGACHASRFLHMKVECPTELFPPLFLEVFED
# Outline: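 TR-UAS-bla-GripTite HEK 293 cells in medium with 2% charcoal/dextran FBS, 0.1 mM NEAA and 1 mM sodium pyruvate were treated with titrated compounds for 18 hrs at 37 C. Beta-lactamase reporter was read with CCF4 dye (ex 405, em 460/530 nm); EC50 from Hill fits.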
# [9] = qHTS assay for small molecule antagonists of retinoid X receptor alpha signaling (AID 588546; active = well fitted inhibition curve with a large enough effect in the signal ratio, with a control signal flat, not every such curve was filed as active; the % refers to the signal ratio;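 note: cells stimulated with 9-cis-retinoic acid as agonist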); details: HEK293T RXRa-UAS-bla, beta-lactamase ratio, antagonist mode; measured here: W530 green channel, cytotoxicity proxy
# Outline: (§2)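 Beta-lactamase reporter inhibition, read as CCF4 fluorescence ratio (ex 405, em 460/530 nm) after 2 h at RT. HEK293T UAS-bla cells, 2500/well, were stimulated with 9-cis-RA at 500 or 100 nM final alongside test compound for 18 h at 37 C.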
# [10] = molecular target: Retinoic acid receptor RXR-alpha (Homo sapiens) (UniProt P19793); assay: as above; details: HEK293T RXRa-UAS-bla, beta-lactamase ratio, antagonist mode
# Outline: as §2
# [11] = qHTS assay for environmental chemicals that activate the Aryl hydrocarbon Receptor (AhR) signaling pathway (AID 651777; active = well fitted curve in the direction sought with a large enough effect; an effect the other way counts as inactive or inconclusive; note: nearly all actives have a fitted effect of over 15% in size); details: 1A2-DRE human hepatoma cells, luciferase, 24 h; activation: stronger effect = higher value
# Outline: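 Measured luciferase activity, read 30 min after One-Glo addition at room temperature, from human hepatoma cells bearing a dioxin response element–CYP1A2 promoter reporter and exposed to compound for 24 hr at 37 C.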
# [12] = molecular target: Peroxisome proliferator-activated receptor alpha (Homo sapiens) (UniProt Q07869); assay: qHTS assay for small molecule agonists of the peroxisome proliferator-activated receptor alpha (PPARalpha) signaling pathway (AID 651778; active = well fitted curve in the direction sought with a large enough effect; an effect the other way counts as inactive or inconclusive); details: PathHunter PPARalpha complementation, chemiluminescence, 6 h; max response: stronger effect = higher value
# Sequence of Peroxisome proliferator-activated receptor alpha (Homo sapiens) (Q07869 whole entry, looked up): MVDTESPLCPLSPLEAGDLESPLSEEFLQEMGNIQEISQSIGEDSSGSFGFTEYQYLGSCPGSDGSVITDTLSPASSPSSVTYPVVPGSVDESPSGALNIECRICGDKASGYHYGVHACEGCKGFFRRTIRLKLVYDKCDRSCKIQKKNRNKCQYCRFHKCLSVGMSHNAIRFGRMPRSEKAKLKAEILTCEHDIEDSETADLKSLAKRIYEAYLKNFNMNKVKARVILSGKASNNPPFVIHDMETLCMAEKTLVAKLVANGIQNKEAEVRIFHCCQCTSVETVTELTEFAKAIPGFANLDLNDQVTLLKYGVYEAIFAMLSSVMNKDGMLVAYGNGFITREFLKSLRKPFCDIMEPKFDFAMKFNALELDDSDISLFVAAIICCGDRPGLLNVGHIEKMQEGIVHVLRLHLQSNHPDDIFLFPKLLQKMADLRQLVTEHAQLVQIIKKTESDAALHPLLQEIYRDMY
# Outline: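 Cells plated at 2,000/well and held overnight at 37 C, 5% CO2, then compound added by pin tool for 6 hr; after PathHunter detection reagent and 60 min at room temperature, chemiluminescence from enzyme complementation was read.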
# [13] = qHTS assay for small molecule agonists of the antioxidant response element (ARE) signaling pathway measured by Nrf2-dependant transcriptional activity (AID 720636; active = well fitted curve in the direction sought with a large enough effect in the repeat runs; an effect the other way counts as inactive or inconclusive;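 note: HepG2 cells with an ARE-driven luciferase reporter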)
# Outline: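 In HepG2 cells engineered with an Nrf2-responsive luciferase gene, ARE induction was quantified as luminescence after 16 hr compound treatment at 37 C.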
# [14] = qHTS assay for cell viability of HEK293 cells (AID 743288; active = well fitted curve in the direction sought with a large enough effect; an effect the other way counts as inactive or inconclusive; note: nearly all actives have a fitted effect of over 50% in size); details: ATP luminescence (CellTiter-Glo), 18 h; max response: stronger effect = lower value
# Outline: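 Parental HEK293 cells, 2,000 per well, preincubated at least 5 h at 37 C, then exposed to compounds in DMSO for 18 h at 37 C. Viability by CellTiter-Glo ATP luminescence after 30 min at room temperature.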
# [15] = qHTS assay for cell viability of the p53RE-bla HCT-116 cell line (AID 743292; active = well fitted curve in the direction sought with a large enough effect; an effect the other way counts as inactive or inconclusive; note: nearly all actives have a fitted effect of over 55% in size)
# Outline: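 Intracellular ATP of p53RE-bla HCT-116 cells measured by luciferase luminescence following 16 h compound incubation at 37 C; DMSO-only wells served as vehicle controls.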
# [16] = molecular target: Nuclear receptor subfamily 1 group I member 2 (Rattus norvegicus) (UniProt Q9R1A7); assay: qHTS assay for small molecule activators of the rat pregnane X receptor (rPXR) signaling pathway (AID 651751; call rule not given here); details: rPXR reporter cells, luciferase (One-Glo), 24 h
# Sequence of Nuclear receptor subfamily 1 group I member 2 (Rattus norvegicus) (Q9R1A7 whole entry, looked up): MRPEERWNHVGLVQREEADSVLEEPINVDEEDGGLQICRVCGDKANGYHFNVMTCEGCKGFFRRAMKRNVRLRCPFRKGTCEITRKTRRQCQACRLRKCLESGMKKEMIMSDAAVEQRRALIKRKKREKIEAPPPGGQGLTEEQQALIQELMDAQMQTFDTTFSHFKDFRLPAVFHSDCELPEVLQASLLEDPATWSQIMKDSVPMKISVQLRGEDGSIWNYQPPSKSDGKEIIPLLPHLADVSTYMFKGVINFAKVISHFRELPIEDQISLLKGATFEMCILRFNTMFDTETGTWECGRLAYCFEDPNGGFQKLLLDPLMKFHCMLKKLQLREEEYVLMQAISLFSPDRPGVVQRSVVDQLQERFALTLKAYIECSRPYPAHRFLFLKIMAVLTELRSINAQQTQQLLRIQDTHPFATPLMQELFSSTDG
# [17] = molecular target: Glucocorticoid receptor (Homo sapiens) (UniProt P04150); assay: qHTS assay for small molecule agonists of glucocorticoid receptor signaling (AID 588532; active = well fitted curve in the direction sought with a large enough effect in the signal ratio, with a control signal flat; the % refers to the signal ratio); details: HeLa MMTV-bla, beta-lactamase ratio, agonist, 18 h; activation: stronger effect = higher value, percent of dexamethasone control, DMSO zero
# Sequence of Glucocorticoid receptor (Homo sapiens) (P04150 whole entry, looked up): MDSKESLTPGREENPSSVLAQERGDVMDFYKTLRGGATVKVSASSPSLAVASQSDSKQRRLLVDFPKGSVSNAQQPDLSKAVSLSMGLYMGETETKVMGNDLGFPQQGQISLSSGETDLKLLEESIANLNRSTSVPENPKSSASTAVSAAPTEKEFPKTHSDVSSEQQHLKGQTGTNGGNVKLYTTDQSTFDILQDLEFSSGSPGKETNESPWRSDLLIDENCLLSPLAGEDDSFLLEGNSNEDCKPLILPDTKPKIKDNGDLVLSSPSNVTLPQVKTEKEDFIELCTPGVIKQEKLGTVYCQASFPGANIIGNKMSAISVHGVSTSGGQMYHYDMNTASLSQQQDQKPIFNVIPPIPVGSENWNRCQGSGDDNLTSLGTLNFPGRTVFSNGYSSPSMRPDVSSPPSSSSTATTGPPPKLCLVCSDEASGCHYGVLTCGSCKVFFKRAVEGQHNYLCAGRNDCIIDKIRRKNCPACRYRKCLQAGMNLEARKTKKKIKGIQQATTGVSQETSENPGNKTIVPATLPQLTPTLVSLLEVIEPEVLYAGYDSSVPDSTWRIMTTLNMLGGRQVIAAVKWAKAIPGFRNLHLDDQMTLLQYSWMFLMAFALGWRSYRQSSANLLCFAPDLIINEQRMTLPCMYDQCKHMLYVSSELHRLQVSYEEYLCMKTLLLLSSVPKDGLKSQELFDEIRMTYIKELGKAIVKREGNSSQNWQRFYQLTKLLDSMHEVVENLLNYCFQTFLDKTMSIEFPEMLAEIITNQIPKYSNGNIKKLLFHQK
# Outline: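 Titration series, up to 92 uM, applied to GRE-bla HeLa cells for 18 h at 37 C. Detection by CCF4 FRET substrate after 2 h at RT.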
# [18] = molecular target: Peroxisome proliferator-activated receptor gamma (Homo sapiens) (UniProt P37231); assay: qHTS assay for small molecule agonists of peroxisome proliferator-activated receptor gamma signaling (AID 588536; active = well fitted curve in the direction sought with a large enough effect in the signal ratio, with a control signal flat, not every such curve was filed as active; the % refers to the signal ratio)
# Outline: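 Test agents, titrated, stimulated HEK293 UAS-bla cells overnight (16 h, 37 C). Substrate CCF4 was then added for two hours at room temperature before fluorescence reading.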
# [19] = qHTS assay for small molecule agonists of the antioxidant response element (ARE) signaling pathway measured by Nrf2-dependant transcriptional activity - cell viability counter screen (AID 720653; active = well fitted curve in the direction sought with a large enough effect in the repeat runs; an effect the other way counts as inactive or inconclusive); details: ARE-bla HepG2 viability, CellTiter-Glo ATP luminescence, 16 h; max response: stronger effect = lower value
# Outline: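 ARE-bla HepG2 cells (2,000/well) rested 5 hrs at 37C/5% CO2, then exposed to compounds in DMSO for 16 hrs. Viability was read in the same wells as intracellular ATP by luminescence, 30 min at room temperature after reagent addition.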
# [20] = qHTS assay for small molecule activators of the p53 signaling pathway (AID 651743; active = well fitted activation curve with a large enough effect in the signal ratio, not every such curve was filed as active; the % refers to the signal ratio; note: series mostly up to about 92 µM); details: HCT-116 p53RE-bla, beta-lactamase FRET ratio, 16 h; activation: stronger effect = higher value
# Outline: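 Cell-based beta-lactamase reporter (p53 response elements, HCT-116 background). After a 5-hour preincubation, cells received compound for 16 hours at 37 C; substrate development ran 2 hours at room temperature.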
Structure (SMILES),outcome [1],max response [2],Potency [3],Potency [4],Potency [5],outcome [6],Potency [7],Potency [8],max response [9] [%],max response [10],activation [11],max response [12],Potency [13],max response [14],Potency [15],max response [16],activation [17],Potency [18],max response [19],activation [20]
O=Cc1cccc(Oc2ccccc2)c1,inactive,10.7%,inactive,inactive,inactive,inactive,inactive,inactive,1.81,1.63% (inactive),-0.398% (inactive),4.39% (inactive),inactive,-4.08% (inactive),inactive,0.0469% (inactive),,,,
c1cc[n+]2c(c1)-c1cccc[n+]1CC2,inactive,45.8%,inactive,inactive,inactive,inactive,inactive,inactive,2.2,-20.8% (inactive),-0.462% (inactive),-2.84% (inactive),,-11.6% (inactive),,,1.75% (inactive),inactive,1.16% (inactive),
CCSC(C)CC1CC(=O)C(/C(CC)=N/OC/C=C/Cl)=C(O)C1 (centres undefined),inactive,62.4%,inactive,inactive,inactive,inactive,,inactive,-6.58,0.139% (inactive),-2.18% (inactive),0.0996% (inactive),inactive,-16.3% (inactive),inactive,,-3.59% (inactive),inactive,-19.5% (inactive),-5.66% (inactive)
CNC(=O)Oc1ccc(N(C)C)c(C)c1,inactive,-23.4%,inactive,inactive,inactive,inactive,inactive,inactive,-12.9,7.08% (inactive),3.59% (inactive),-2.96% (inactive),inactive,-1.07% (inactive),inactive,2.85% (inactive),-10.5% (inactive),inactive,5.88% (inactive),2.89% (inactive)
CNC(=S)S,inactive,-6.57%,inactive,inactive,inactive,inactive,inactive,,-10.7,-13.7% (inactive),0.794% (inactive),-2.07% (inactive),inactive,-18% (inactive),inactive,0.745% (inactive),-6.24% (inactive),inactive,-4.46% (inactive),-4.42% (inactive)
O=S(=O)(O)C(F)(F)C(F)(F)C(F)(F)C(F)(F)C(F)(F)C(F)(F)F,inactive,-35.3% and 95.7%,inactive,inactive,inactive,inactive,inactive,inactive,0.0729,-0.502% (inactive),2.71% (inactive) and 0.937% (inactive),12% (inactive) and 14.9% (inactive),inactive,-20.2% (inactive) and -14.6% (inactive),inactive,-2.73% (inactive) and -3.57% (inactive),2.96% (inactive) and -3.35% (inactive),inactive,4.85% (inactive) and -13.8% (inactive),-1.95% (inactive) and 1.08% (inactive)
